Data on eight compounds can be found in PubChem BioAssay (NCATS).

The structures appear in SMILES notation. Values without a mark were called inactive. Results filed as inconclusive are left out. Activity calls are given as the source filed them. Unless noted, calls come from the whole dose curve; as a rule, active = well fitted curve in either direction with a large enough effect (not every such curve was filed as active); inconclusive = small, poorly fitted or top-dose-only effect, or another doubt; inactive = flat fitted curve, though single readings scatter.

Test [1] concerns the target Lysosomal acid glucosylceramidase (Homo sapiens) (UniProt P04062). Put plainly: Glucocerebrosidase-p2 (AID 348; in the data active = potency below about 10 µM; note: potency is the fitted concentration of half-maximal effect). Conditions: purified GBA, blue fluorogenic substrate, 40 min. In outline: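 Normal human glucocerebrosidase (0.2 nM) with blue fluorogenic substrate (80 uM final) in citrate/phosphate pH 5.9 with 10mM sodium taurocholate, 0.01% tween-20; 40 min RT, NaOH/glycine stop; fluorescence Ex 365/Em 440; AC50 from a titration from 0.6 nM upwards.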

Test [2] in a line: AP1 Signaling Pathway (AID 357). Note: % is set by controls: 0 for no effect and ±100 for the full control effect. As to conditions: ME-180 AP-1-bla reporter, EGF-induced, beta-lactamase ratio, 5 h; at 7.69 µM (top of the series) unless noted. An outline of the steps: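 ME-180 cells with beta-lactamase reporter under AP-1 response element, stimulated with EC50 EGF; compounds tested in titration series, 5 h at 37 °C. CCF4 substrate added 2.5 h at room temperature; 460/530 nm emission ratio gave %activity and AC50.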

The target in test [3] is Cytochrome P450 1A2 (Homo sapiens) (UniProt P05177). The experiment in a line: p450-cyp1a2 (AID 410; calls by dose curve; note: potency is the fitted concentration of half-maximal effect;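 for activity change, negative = inhibition: -100% = full effect of reference inhibitor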). As to conditions: recombinant CYP1A2, luciferin-ME demethylation, luminescence; series mostly up to 57 µM. In outline:
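O-Demethylation of luciferin 6' methyl ether by human CYP1A2 is monitored as luciferase luminescence. Substrate sits at Km (100uM); enzyme is 20nM. Values are scaled to 57 uM furafylline as maximal inhibition.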

Test [4] in a line: NFAT Signaling Pathway (AID 444).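 Note: carbachol stimulus at about its EC50 of 1 µM final; % is set by controls: 0 for no effect and ±100 for the full control effect.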 Conditions: Jurkat NFAT-bla M1, carbachol, beta-lactamase ratio, 5 h; at 7.69 µM (top of the series) unless noted. In outline:
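Jurkat cells carrying an NFAT-driven β-lactamase reporter and co-transfected muscarinic M1 receptor were treated with compound plus carbachol (1 uM final, an EC50 level) for 5 h at 37 °C. CCF4 loading followed for 1 h at RT; 460/530 nm ratio gave %activity.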

The nature of test [5]: Stat Signaling Pathway (AID 446).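 Note: ME-180 cervical cancer cells given 40 pM IL-6 alongside compound; SIE-controlled beta-lactamase reporter measured as 460/530 nm FRET emission ratio; % is set by controls: 0 for no effect and ±100 for the full control effect.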 Conditions: ME-180 SIE beta-lactamase reporter, IL-6 stimulated, 5 h; at 7.69 µM (top of the series) unless noted. In outline:
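Normalization used AC90 stimulation (300 pM IL-6) and AC90 inhibition (125 nM pan-JAK inhibitor at 40 pM IL-6). The underlying signal is SIE-driven beta-lactamase in ME-180 cells after 5 h IL-6 exposure with compound.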

For test [6], the target named is Glucocorticoid receptor (Homo sapiens) (UniProt P04150). Put plainly: GR-EFC Redistribution (AID 451; calls by dose curve; note: potency is the fitted concentration of half-maximal effect). As to conditions: CHO-K1 GR-EFC translocation, beta-gal luminescence, 2 h. An outline of the steps: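 CHO-K1 cells stably expressing nuclear-localized β-gal enzyme acceptor and GR fused C-terminally to the enzyme donor fragment; ligand-driven nuclear translocation restores β-gal by complementation. Compounds titrated up to 46 uM final, 2 h at 37 °C; luminescence read.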
Sequence of Glucocorticoid receptor (Homo sapiens) (P04150 whole entry, looked up, the tested form may be a part): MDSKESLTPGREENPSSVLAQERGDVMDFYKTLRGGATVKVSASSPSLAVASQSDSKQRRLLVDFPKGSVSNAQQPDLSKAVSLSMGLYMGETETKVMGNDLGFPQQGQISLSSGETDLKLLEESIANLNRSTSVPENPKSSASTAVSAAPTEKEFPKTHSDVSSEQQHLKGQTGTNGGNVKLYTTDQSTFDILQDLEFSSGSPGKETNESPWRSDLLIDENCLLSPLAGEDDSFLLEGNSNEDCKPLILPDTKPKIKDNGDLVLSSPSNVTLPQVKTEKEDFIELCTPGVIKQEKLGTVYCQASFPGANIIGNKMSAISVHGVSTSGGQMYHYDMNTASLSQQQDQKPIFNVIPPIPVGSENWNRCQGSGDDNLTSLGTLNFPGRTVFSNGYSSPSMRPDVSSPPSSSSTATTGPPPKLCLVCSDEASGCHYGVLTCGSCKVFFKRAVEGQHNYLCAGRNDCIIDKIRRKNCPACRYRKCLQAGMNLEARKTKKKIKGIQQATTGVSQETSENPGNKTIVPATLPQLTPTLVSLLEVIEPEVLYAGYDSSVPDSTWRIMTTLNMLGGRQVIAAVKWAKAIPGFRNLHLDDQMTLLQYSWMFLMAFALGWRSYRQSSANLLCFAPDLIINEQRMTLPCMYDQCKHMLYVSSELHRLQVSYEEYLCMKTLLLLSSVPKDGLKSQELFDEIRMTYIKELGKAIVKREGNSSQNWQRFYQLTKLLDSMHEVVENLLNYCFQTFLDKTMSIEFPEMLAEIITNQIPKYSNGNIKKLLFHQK

Test [7] addresses Mitogen-activated protein kinase 10 (Mus musculus) (UniProt Q61831). The experiment in a line: JNK3 AlphaScreen Assay (AID 530).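 Note: kinase came from lysate of stimulated human HepG2 cells; signal reports phosphorylation of biotinylated GST-cJun 1-79 at Ser73 with 10 µM ATP; % is set by controls: 0 for no effect and ±100 for the full control effect.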 As to conditions: JNK3 lysate, c-Jun phosphorylation; series mostly up to 57.1 µM. In outline:
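Phosphorylation of biotinylated GST-cJun(1-79) at Ser73 is measured by AlphaScreen proximity luminescence. Enzyme is JNK3 in HepG2 lysates activated with interleukin-1beta and tumor necrosis factor alpha; ATP is 10 uM final.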

Test [8] has as its target Cytochrome P450 2C9 (Homo sapiens) (UniProt P11712). Put plainly: qHTS Assay for Inhibitors and Substrates of Cytochrome P450 2C9 (AID 883; active = well fitted curve in the direction sought with a large enough effect; an effect the other way counts as inactive or inconclusive; note: potency is the fitted concentration of half-maximal effect; nearly all actives have a fitted effect of over 60% in size). Conditions: recombinant CYP2C9, luciferin-H luminescence, 60 min; series mostly up to 57.1 µM. An outline of the steps: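 Human CYP2C9 (10nM) hydroxylated Luciferin-H (100uM, at its KM) to luciferin in 25mM KPO4. Compound was preincubated 10 min at 37C, then NADPH regeneration started a 60 min reaction at 37C. Luminescence was read after detection reagent, normalized to 57uM sulphaphenazole.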
(In general: qHTS replaces the single test concentration by a dilution series.)

Test [9] addresses Cytochrome P450 3A4 (Homo sapiens) (UniProt P08684). Put plainly: qHTS Assay for Inhibitors and Substrates of Cytochrome P450 3A4 (AID 884; active = well fitted curve in the direction sought with a large enough effect; an effect the other way counts as inactive or inconclusive; note: nearly all actives have a fitted effect of over 50% in size; note: potency is the fitted concentration of half-maximal effect). Conditions: recombinant CYP3A4, Luciferin-PPXE luminescence; series mostly up to 57.1 µM. In outline: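 Luminescent readout of luciferin produced by CYP3A4 (20 nM) dealkylation of Luciferin-PPXE, 25 uM (its KM). NADPH-driven reaction ran 60 min at RT after 10 min compound preincubation; data scaled to 57 uM ketoconazole as 100% inhibition.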

Test [10] has the same target. Put plainly: qHTS Assay for Activators of Cytochrome P450 3A4 (AID 885; active = well fitted curve in the direction sought with a large enough effect; an effect the other way counts as inactive or inconclusive; note: nearly all actives have a fitted effect of over 65% in size; note: potency is the fitted concentration of half-maximal effect). Conditions: recombinant CYP3A4, Luciferin-PPXE luminescence, 60 min; series mostly up to 57.1 µM. In outline:
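Human CYP3A4 dealkylates Luciferin-PPXE to luciferin, which luciferase detection converts to light. Substrate was at its KM (25uM), buffer 200mM KPO4, reaction 60 min at RT.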

Test [11] can be described thus: Primary qHTS for small molecule stabilizers of the endoplasmic reticulum resident proteome: Secreted ER Calcium Modulated Protein (SERCaMP) assay (AID 1508630; active = well fitted curve in the direction sought with a large enough effect; an effect the other way counts as inactive or inconclusive; note: % is set by controls: 0 for no effect and ±100 for the full control effect). Conditions: SH-SY5Y GLuc-SERCaMP (Gaussia luciferase released on ER calcium loss) secretion, thapsigargin, luminescence; series mostly up to 38.4 µM. An outline of the steps: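 The SH-SY5Y reporter protocol was run at 3 concentrations up to 38.3 uM (primary) or 11 concentrations (follow-up): 16 h compound, 100 nM thapsigargin for 4 h, then extracellular luciferase luminescence.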

Test [12] deals with Glucocorticoid receptor (Homo sapiens) (UniProt P04150). Put plainly: GR-GFP Redistribution (AID 450;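 active = compounds whose dose series gives a full or clear partial fitted curve of increased nuclear translocation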; note: potency is the fitted concentration of half-maximal effect). As to conditions: U2OS GR-GFP nuclear translocation, laser cytometry, 2 h.
Test [13] concerns the target 3',5'-cyclic-AMP phosphodiesterase 4B (Homo sapiens) (UniProt Q07343). Put plainly: qHTS Assay for Inhibitors of PDE-IV (AID 607; active = well fitted activation curve with a large enough effect in the main read-out, with a control signal flat, not every such curve was filed as active; note: % of control where 0% means no effect). As to conditions: HEK293 ACTOne CNG channel cells, membrane potential fluorescence; series mostly up to 22.9 µM. In outline:
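HEK293 ACTOne cells with CNG channel (1000/well), endogenous PDE4; membrane potential dye, compounds up to 22.9 uM final. Fluorescence Ex 535/Em 590; RO 20-1724 (100 uM final) as reference.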

Test [14] is described as follows: Confirmation and Secondary Assay for Modulators of Hemoglobin Beta Chain Splicing at IVS2 654 locus (AID 910; active = well fitted curve in the direction sought with a large enough effect; an effect the other way counts as inactive or inconclusive;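 note: per-well total GFP intensity by laser scanning cytometry after 2-day treatment; % of control where 0% means no effect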). Conditions: HeLa EGFP-654 splicing reporter, GFP fluorescence, 48 h; series mostly up to 38.3 µM. In outline: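 HeLa cells stably carrying EGFP interrupted by mutant beta-globin IVS2-654 intron (CMV-driven) were treated with compound for 2 days at 37C; corrected splicing was scored as total peak GFP intensity per well (488 nm excitation, 500-520 nm emission).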

The target in test [15] is Ubiquitin carboxyl-terminal hydrolase 1 (Homo sapiens) (UniProt O94782). The experiment in a line: Inhibitors of USP1/UAF1: Pilot qHTS (AID 504865; active = well fitted curve in the direction sought with a large enough effect; an effect the other way counts as inactive or inconclusive;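 note: rhodamine fluorescence freed from ubiquitin-rhodamine substrate followed over time; top concentration of the series differs between compounds; % is set by controls: 0 for no effect and ±100 for the full control effect; nearly all actives have a fitted effect of over 35% in size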). As to conditions: purified USP1/UAF1, Ub-rhodamine cleavage fluorescence; series mostly up to 54.9 µM. An outline of the steps: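 1nM USP1/UAF1 + cpd, 15 min RT; start w/ Ub-Rho 150nM final; kinetic FL 480/540 nm, 6 reads q60 s. Buffer 50mM HEPES pH 7.8, 0.5mM EDTA, 1mM TCEP, 0.01% Tween-20, 0.1 mg/ml BSA.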
Sequence of Ubiquitin carboxyl-terminal hydrolase 1 (Homo sapiens) (O94782 whole entry, looked up): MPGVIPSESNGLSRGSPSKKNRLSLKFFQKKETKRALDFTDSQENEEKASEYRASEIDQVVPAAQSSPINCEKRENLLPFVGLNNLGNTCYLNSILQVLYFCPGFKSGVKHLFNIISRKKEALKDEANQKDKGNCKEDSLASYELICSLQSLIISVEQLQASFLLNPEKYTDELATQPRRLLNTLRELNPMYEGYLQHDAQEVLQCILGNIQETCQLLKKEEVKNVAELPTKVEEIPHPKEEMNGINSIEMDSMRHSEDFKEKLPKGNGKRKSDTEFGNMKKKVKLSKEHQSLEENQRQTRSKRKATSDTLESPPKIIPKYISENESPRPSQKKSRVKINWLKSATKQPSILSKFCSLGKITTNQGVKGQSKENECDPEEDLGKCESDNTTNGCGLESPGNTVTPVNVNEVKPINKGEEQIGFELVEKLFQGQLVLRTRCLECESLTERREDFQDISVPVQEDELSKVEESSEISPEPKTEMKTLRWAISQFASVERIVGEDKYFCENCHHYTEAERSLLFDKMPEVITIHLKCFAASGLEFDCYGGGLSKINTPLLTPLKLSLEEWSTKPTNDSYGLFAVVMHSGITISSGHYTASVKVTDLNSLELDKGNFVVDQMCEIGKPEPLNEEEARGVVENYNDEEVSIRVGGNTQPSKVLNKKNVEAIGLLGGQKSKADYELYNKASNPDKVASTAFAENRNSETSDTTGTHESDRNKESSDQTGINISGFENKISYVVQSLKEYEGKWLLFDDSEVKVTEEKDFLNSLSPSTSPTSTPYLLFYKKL

Test [16] is described as follows: qHTS Assay for Identification of Small Molecule Agonists for Hypoxia Response Element Signaling Pathway (AID 914; active = well fitted activation curve with a large enough effect in the signal ratio, with a control signal flat, not every such curve was filed as active; the % refers to the signal ratio; note: potency is the fitted concentration of half-maximal effect). Conditions: ME-180 (cervical carcinoma) HRE-bla reporter, beta-lactamase ratio, CoCl2, 17 h; activation: stronger effect = higher value. An outline of the steps: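 A beta-lactamase reporter under hypoxia response element control in ME-180 cells served as the system. Compound titrations plus EC50 CoCl2 ran 17 h at 37 degrees Celsius; AC50 values were fitted from %Activity.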

Test [17] deals with Cytochrome P450 2D6 (Homo sapiens) (UniProt P10635). Put plainly: qHTS Assay for Inhibitors and Substrates of Cytochrome P450 2D6 (AID 891; active = well fitted curve in the direction sought with a large enough effect; an effect the other way counts as inactive or inconclusive; note: potency is the fitted concentration of half-maximal effect; nearly all actives have a fitted effect of over 60% in size). As to conditions: recombinant CYP2D6, luciferin-ME EGE luminescence; series mostly up to 57.1 µM. In outline: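 Luminescent read-out of luciferin formed by 5 nM human CYP2D6 demethylating 30 uM Luciferin-ME EGE (Km level) over 60 min at room temperature after NADPH regeneration addition. Data normalized to full inhibition by 1.43 uM quinidine.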
Sequence of Cytochrome P450 2D6 (Homo sapiens) (P10635 whole entry, looked up): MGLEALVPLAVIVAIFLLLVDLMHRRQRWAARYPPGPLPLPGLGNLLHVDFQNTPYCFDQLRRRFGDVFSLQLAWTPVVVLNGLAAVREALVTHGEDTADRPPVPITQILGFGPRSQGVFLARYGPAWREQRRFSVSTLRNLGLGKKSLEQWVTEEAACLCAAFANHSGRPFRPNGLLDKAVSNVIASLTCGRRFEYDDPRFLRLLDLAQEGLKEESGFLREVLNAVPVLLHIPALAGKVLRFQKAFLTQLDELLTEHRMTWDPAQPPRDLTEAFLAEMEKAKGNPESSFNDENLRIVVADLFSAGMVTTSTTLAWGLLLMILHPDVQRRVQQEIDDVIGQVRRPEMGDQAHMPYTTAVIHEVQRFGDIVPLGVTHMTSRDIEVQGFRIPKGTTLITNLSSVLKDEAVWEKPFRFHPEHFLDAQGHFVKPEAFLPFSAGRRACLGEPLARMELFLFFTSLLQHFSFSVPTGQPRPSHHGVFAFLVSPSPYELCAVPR

Sequence of Cytochrome P450 1A2 (Homo sapiens) (P05177 whole entry, looked up): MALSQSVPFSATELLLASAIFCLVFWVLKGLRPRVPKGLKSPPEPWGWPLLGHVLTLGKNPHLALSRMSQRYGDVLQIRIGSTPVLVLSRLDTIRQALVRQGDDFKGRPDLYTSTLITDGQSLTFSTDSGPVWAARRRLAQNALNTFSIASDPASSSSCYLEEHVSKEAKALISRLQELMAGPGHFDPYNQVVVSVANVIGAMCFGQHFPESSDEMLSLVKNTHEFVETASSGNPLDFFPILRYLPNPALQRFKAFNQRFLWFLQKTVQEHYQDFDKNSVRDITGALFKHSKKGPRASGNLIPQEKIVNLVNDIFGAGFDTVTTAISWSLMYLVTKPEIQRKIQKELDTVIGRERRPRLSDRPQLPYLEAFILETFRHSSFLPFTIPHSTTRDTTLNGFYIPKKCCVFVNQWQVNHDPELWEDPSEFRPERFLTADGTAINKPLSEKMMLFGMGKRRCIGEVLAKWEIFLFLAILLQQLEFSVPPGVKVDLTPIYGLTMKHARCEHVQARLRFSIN
Sequence of Lysosomal acid glucosylceramidase (Homo sapiens) (P04062 whole entry, looked up): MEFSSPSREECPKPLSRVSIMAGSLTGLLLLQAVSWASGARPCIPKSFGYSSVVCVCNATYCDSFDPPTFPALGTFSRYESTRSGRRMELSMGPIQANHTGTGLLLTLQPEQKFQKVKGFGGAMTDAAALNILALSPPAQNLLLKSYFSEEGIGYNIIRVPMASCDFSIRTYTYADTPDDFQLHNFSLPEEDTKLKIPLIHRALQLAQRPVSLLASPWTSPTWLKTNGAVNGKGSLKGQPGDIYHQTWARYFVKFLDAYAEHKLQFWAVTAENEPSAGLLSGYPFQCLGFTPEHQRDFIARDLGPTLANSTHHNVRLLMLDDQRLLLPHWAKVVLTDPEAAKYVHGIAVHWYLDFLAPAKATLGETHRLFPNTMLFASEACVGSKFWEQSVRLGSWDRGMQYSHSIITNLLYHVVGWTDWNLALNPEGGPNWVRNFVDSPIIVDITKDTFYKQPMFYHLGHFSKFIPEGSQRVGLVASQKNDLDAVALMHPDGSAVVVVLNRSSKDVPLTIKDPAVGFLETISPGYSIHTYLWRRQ
Sequence of Cytochrome P450 3A4 (Homo sapiens) (P08684 whole entry, looked up): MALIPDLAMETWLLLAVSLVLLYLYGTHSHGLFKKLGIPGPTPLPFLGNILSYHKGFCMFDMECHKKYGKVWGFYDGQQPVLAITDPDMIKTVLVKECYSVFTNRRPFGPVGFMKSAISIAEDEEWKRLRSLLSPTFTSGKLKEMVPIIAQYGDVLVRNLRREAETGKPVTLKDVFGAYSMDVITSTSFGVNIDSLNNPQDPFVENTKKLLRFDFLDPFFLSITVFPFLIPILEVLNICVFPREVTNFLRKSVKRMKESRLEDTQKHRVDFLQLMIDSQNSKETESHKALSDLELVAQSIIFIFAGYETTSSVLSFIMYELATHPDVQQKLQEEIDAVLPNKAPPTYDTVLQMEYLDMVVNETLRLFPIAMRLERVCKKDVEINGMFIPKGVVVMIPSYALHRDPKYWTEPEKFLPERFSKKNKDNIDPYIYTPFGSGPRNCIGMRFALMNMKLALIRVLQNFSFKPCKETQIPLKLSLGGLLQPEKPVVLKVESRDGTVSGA
Sequence of 3',5'-cyclic-AMP phosphodiesterase 4B (Homo sapiens) (Q07343 whole entry, looked up): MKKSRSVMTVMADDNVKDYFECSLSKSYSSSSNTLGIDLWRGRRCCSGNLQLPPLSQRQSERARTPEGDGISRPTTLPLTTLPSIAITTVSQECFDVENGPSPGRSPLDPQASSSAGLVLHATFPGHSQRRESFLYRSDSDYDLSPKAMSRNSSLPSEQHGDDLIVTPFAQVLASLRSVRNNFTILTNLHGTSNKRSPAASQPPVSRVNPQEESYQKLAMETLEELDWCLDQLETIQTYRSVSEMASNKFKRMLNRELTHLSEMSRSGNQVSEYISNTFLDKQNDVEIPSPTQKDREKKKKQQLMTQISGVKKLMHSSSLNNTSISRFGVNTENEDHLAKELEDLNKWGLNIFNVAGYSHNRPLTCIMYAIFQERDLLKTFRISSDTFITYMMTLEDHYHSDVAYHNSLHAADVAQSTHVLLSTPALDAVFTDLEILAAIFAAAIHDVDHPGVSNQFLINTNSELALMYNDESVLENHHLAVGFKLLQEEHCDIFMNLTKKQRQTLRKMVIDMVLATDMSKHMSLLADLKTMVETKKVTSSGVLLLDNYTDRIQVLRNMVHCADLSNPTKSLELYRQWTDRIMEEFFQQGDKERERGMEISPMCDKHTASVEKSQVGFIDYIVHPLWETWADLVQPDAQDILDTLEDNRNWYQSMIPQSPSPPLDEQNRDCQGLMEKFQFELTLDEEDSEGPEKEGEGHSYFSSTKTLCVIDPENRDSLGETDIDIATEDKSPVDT
Sequence of Cytochrome P450 2C9 (Homo sapiens) (P11712 whole entry, looked up): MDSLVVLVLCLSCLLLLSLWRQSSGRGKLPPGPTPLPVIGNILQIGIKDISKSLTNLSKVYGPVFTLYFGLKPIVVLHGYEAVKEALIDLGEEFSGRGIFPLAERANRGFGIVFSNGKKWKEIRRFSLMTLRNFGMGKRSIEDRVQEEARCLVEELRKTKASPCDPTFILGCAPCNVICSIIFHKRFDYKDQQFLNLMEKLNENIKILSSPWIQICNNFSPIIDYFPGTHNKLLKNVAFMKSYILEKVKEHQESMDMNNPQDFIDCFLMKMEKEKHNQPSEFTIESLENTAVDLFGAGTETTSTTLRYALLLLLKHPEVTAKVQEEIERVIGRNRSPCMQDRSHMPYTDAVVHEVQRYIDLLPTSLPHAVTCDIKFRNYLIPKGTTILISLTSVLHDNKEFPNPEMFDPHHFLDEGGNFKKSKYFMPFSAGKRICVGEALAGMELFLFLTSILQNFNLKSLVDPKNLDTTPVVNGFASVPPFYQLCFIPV

As for `COc1cccc(Cn2c(=O)cnc3cnc(Oc4cccc(Cl)c4)nc32)c1`, the Potency was over 11.4 µM in test [1]; 12.6 µM (active) in [3]; over 46 µM in [6]; 3.98 µM (active) in test [8]; 5.01 µM (active) in test [9]. For the same compound, the activity change, negative = inhibition in test [2] was -19.7%; in test [4], -4.32%. Further, the activity, negative = inhibition in test [5] was -20.6%. Further, the Potency entry in [7] and in test [10] was “inactive” throughout. For the same compound, the outcome in test [11] was inactive.

For `Cc1cnc(CNc2nc(-c3ccc(C(=O)N(C)C)cc3)nc3ccccc23)cn1`, the Potency in test [1] is over 11.4 µM; in [3], 25.1 µM (active); in test [12], over 46 µM; in test [6], over 46 µM. Also, the activity change, negative = inhibition in test [2] is -29.1%. Besides, the activity, negative = inhibition in test [5] is -7.91%. Moreover, the Potency result in [7], in [13], in test [10], in [14] and in test [15] was “inactive” throughout. Besides, the result in test [11] was inactive.

Consider `O=C(c1cccc(F)c1)N1CCC2(CC1)CCN(c1ncccn1)CC2`, for which the Potency in test [1] is over 11.4 µM; in [3] it was 10 µM (active); in [6] it was over 46 µM; in [10], 7.94 µM (active). In addition, the values for the activity change, negative = inhibition in test [2] and in test [4] were -6.18% and 2.49%, respectively. Further, in test [5], the activity, negative = inhibition was -11.5%. Besides, the Potency entry in [7] and in test [9] was “inactive” each time. For the same compound, the outcome in test [11] was inactive.

With `N#Cc1cccc(-c2nc3cnc(N4CCNCC4)nc3n(C3CC3)c2=O)c1`, the Potency in test [1] was over 11.4 µM; in test [3], 5.01 µM (active); in test [12], over 9.22 µM; in [6] it was over 46 µM. Further, the values for the activity change, negative = inhibition in test [2] and in test [4] were 13.2% and 26.2%, respectively. Further, the Potency result in test [7], in test [13] and in test [10] was “inactive” each time. Moreover, the result in [11] was inactive.

`CCNc1ncc2nc(-c3ccc(F)cc3)c(=O)n(CCC#N)c2n1`: the Potency in test [1] was over 11.4 µM; in [3] it was 0.631 µM (active); in test [12] it was over 9.22 µM; in test [6], over 46 µM. For the same compound, the values for the activity change, negative = inhibition in [2] and in [4] were -13.4% and -10%, respectively. For the same compound, the Potency result in test [7] was “inactive”. Also, the outcome in test [11] was inactive.

Turning to `Cn1cc(-c2nc3cnc(Oc4ccccc4)nc3n(CCC#N)c2=O)c2ccccc21`, the Potency in test [1] was over 11.4 µM; in test [3] it was 3.16 µM (active); in test [12] it was over 9.22 µM; in [6], over 46 µM; in test [16], 3.16 µM (active). For the same compound, the activity change, negative = inhibition in test [2] is 5.74%; in test [4] it was 7.14%. Also, the Potency result in test [7], in test [13] and in [10] was “inactive” in each case. In test [11], the outcome was inactive.

For `O=C(c1cnccn1)N1CCC2(CC1)CN(c1ccccc1)C2`, the figures for the Potency in test [1] and in [6] were over 11.4 µM and over 46 µM, respectively. For the same compound, the activity change, negative = inhibition in test [2] was -9.4%; in test [4], 14%. Also, the Potency result in test [3] and in test [13] was “inactive” each time. Further, in test [5], the activity, negative = inhibition was -6.18%. In [11], the result was inactive.

For `O=S(=O)(c1ccccc1)N1CCC2(CC1)CN(C(c1ccccc1)c1ccccc1)C2`, the Potency in test [1] is over 11.4 µM; in test [6], over 46 µM; in test [10] it was 3.16 µM (active); in test [17] it was 2.51 µM (active). The results for the activity change, negative = inhibition in [2] and in test [4] were 15.1% and -14.8%, respectively. In addition, the Potency entry in test [3], in [7] and in test [9] was “inactive” throughout. For the same compound, the activity, negative = inhibition in test [5] is -6.71%. The result in test [11] was inactive.
